For one molecule, ΔTm results are on record in ChEMBL document CHEMBL4649985, “Generation of a Selective Small Molecule Inhibitor of the CBP/p300 Bromodomain for Leukemia Therapy” (Cancer Res, 2015).

Assay [1] has as its target Bromodomain-containing protein 4 (Homo sapiens) (UniProt O60885). Particulars: Compound concentration 10.0 uM, Protein concentration 2.0 uM.
For assay [2], the target named is T1, Transcription intermediary factor 1-alpha (Homo sapiens) (UniProt O15164).
T1 sequence (whole entry): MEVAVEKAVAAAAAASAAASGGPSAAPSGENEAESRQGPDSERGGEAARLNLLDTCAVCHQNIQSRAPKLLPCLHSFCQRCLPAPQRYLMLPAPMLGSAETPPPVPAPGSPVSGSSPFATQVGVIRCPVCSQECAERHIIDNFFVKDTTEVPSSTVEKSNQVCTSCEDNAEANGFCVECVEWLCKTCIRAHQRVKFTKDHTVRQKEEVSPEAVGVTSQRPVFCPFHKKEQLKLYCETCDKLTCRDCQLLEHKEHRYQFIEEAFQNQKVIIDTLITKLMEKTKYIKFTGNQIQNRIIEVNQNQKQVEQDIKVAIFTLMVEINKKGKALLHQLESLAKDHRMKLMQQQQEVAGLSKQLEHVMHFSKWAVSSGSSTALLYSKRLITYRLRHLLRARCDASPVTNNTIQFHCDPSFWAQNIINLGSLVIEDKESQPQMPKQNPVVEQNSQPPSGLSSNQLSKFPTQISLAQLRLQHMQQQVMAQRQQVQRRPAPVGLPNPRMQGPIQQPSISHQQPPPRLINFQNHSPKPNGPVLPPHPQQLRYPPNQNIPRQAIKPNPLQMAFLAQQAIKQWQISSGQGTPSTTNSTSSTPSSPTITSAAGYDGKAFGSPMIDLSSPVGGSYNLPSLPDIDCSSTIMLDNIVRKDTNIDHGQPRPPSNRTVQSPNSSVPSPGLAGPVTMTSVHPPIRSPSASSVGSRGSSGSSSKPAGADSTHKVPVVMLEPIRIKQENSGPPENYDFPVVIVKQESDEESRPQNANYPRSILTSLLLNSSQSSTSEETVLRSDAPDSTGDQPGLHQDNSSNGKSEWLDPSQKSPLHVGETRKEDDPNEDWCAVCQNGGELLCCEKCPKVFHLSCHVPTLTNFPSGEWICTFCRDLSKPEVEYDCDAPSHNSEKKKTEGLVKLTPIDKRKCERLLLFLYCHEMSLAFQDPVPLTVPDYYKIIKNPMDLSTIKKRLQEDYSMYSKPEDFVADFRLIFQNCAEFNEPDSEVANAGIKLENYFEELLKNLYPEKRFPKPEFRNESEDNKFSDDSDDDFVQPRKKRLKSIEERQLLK
Particulars: Compound concentration 10.0 uM, Protein concentration 2.0 uM.

For orientation: ΔTm means the shift of the melting midpoint relative to a reference.

Several values for one entry are separate records, joined by “and”; a condition that tells them apart may be missing. Identical values can stand only once.

Turning to `CCC(=O)N1CCOc2c(cc(-c3ccc(OC)c(OC)c3)cc2OC[C@H]2CCCN(C)C2)C1`, the ΔTm is 2.08 °C and 2.81 °C in assay [1]; 1.25 °C in assay [2].
